Among all 5,500 compounds or so, about 2,000 (36%) were called active. Not shown: some 18% with an inconclusive outcome. Rule as the data show it: active = normalized growth mostly below about 0.91 (no sharp cut-off); inconclusive = no clear call, values can overlap the other calls; inactive = mostly above about 0.92. The list shows a part of the results.
Assay: chemical genetic growth profiling, strain panel (AID 1159580);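 also: tested at 20 µM; growth read once vehicle control cultures reached saturation at 30 °C; 1 = growth at the plate median or of vehicle wells; lower values mean less growth of the strain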
Conditions: S. cerevisiae deletion strains, growth OD

Measured: normalized growth

O=C(OC1CCN(CCCl)CC1)C(c1ccccc1)c1ccccc1
inactive: locus YAL040C, strain CLN3, hits give low values 0.993 | locus YCL061C, strain MRC1 (second series), hits give low values 0.988 | locus YDR150W, strain NUM1, hits give low values 0.986 | locus YDR363W, strain ESC2, hits give low values 0.986 | locus YER002W, strain NOP16, hits give low values 1 | locus YGR078C, strain PAC10, hits give low values 0.994 | locus YJR075W, strain HOC1, hits give low values 0.995 | locus YNL128W, strain TEP1, hits give low values 0.997 | locus YNL153C, strain GIM3, hits give low values 0.969 | locus YNL175C, strain NOP13, hits give low values 1.01 | locus YNL197C, strain WHI3, hits give low values 1.03 | locus YNL224C, strain SQS1, hits give low values 0.99 | locus YOR083W, strain WHI5 (second series), hits give low values 0.996 | locus YPL241C, strain CIN2, hits give low values 0.99

Source: PubChem BioAssay AID1159580 (chemical genetic matrix, 2015)
